BoNT A protease: BoNT A light chain protease inhibition. multiplex microsphere protease substrate cleavage, flow cytometry. inhibition, % at 10 µM. 360,000 compounds, 0.17% hits. AID 588499; in the data active means inhibition above about 30%; inconclusive means no clear call, values can overlap the other calls; further: plate controls were buffer without enzyme for full effect and enzyme alone for no effect
FBA Mtb inh: inhibitors of M. tuberculosis fructose-bisphosphate aldolase | P9WQA3 | purified M. tuberculosis FBA, fluorescence read-out | inhibition, % at 1 µM | 360,000 compounds, 2.3% hits | AID 588726;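 further: 0% = vehicle and 100% = reference inhibitor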
Target sequence (P9WQA3 whole entry, looked up): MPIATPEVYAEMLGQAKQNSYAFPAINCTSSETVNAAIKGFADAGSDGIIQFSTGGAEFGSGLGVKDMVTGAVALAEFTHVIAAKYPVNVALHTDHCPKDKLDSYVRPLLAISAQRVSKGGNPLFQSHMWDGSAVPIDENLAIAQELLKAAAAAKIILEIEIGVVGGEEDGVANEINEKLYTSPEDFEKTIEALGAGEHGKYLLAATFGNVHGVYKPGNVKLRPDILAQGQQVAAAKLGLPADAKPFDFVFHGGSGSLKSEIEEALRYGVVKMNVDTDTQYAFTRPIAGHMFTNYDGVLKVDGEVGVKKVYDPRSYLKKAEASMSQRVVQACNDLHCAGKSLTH
Bead autofluor: compound fluorescence in toxin protease inhibitor counterscreen. compound autofluorescence counterscreen, microsphere flow cytometry; active compounds read high. fluorescence intensity (concentration not given with the values). 360,000 compounds, 3.1% hits. AID 624483; in the data active means fluorescence intensity above about 16000; inconclusive means no clear call, values can overlap the other calls
GDH-TPI counter-1: GDH-TPI coupled enzyme inhibition counter-screen; 360,000 compounds, 1.2% hits; GDH-TPI coupled enzyme counterscreen, NADH absorbance; inhibition, % at 4.8 µM; in the data active means inhibition above about 30%;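 further: 0% = DMSO wells and 100% = wells lacking the enzyme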
Anthrax LF prot: anthrax lethal factor protease inhibition | P15917 | inhibition, % at 10 µM | multiplex microsphere protease cleavage assay, LF | 360,000 compounds, 0.12% hits; in the data active means inhibition above about 30%; inconclusive means no clear call, values can overlap the other calls; further: plate controls were buffer without enzyme for full effect and enzyme alone for no effect
BoNT F protease: blocks Botulinum neurotoxin F light chain protease | Multiplex microsphere protease cleavage assay, flow cytometry | inhibition, % at 10 µM | 360,000 compounds, 0.22% hits | AID 588497; in the data active means inhibition above about 35%, passing the limit was not always enough; inconclusive means no clear call, values can overlap the other calls; further: plate controls were buffer without enzyme for full effect and enzyme alone for no effect
Mtb FBA confirm: Mtb FBA inhibition, confirmed | shares compounds with FBA Mtb inh | purified M. tuberculosis FBA, fluorescence read-out | inhibition, % at 1 µM | 5,600 compounds, 78% hits;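 further: 0% = vehicle wells and 100% = reference inhibitor wells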
GDH-TPI counter-2: GDH-TPI inhibition counter-screen for FBA inhibitors; 5,600 compounds, 81% hits; GDH-TPI coupled enzyme counterscreen, fluorescence; inhibition, % at 1 µM; shares compounds with FBA Mtb inh; AID 652141; in the data active means inhibition above about 10%
Active calls of the source: *; u = inconclusive; x = no result shown; + = active, no number. A selection: hits, their analogues and other compounds. The true share with any hit is near 6.6%. Unless noted, no stated cut-off is given here; in the data, active means inhibition above about 27%; inactive means the rest.

SMILES | BoNT A protease | FBA Mtb inh | Bead autofluor | GDH-TPI counter-1 | Anthrax LF prot | BoNT F protease | Mtb FBA confirm | GDH-TPI counter-2
O=C(c1ccc2c(c1)OCCO2)C1CCN(C(=O)Nc2ccccc2F)CC1 | -1 | 29* | 5683 | 2 | -1 | 3 | 71* | 62*
COc1cccc(Oc2ccc3nnc(C(F)(F)F)n3n2)c1 | 0 | 3 | 3523 | -1 | -10 | -5 | x | x
CCOC(=O)c1[nH]c(C)c(C(=O)OCC(=O)Nc2sc3c(c2C#N)CCCCC3)c1C | 0 | -3 | 4082 | 1 | 1 | 0 | x | x
CCOC(=O)c1sc(=S)n(-c2ccc(C)cc2)c1N | -4 | -1 | 4173 | 20 | -2 | -18 | x | x
CC(C)C[C@H]1CNC(=O)C(=O)N1CC1CCN(CC2CCC(C)CC2)CC1 (some centres undefined) | 0 | -1 | 6035 | x | -3 | -5 | x | x
CC1=CC(C)(C)NC(=S)N1c1cccc(Cl)c1 | 0 | 3 | 3873 | -2 | -7 | -4 | x | x
CN1CCSc2ccc(C(=O)Nc3ccc(Cl)cc3)cc21 | 0 | 33* | 4201 | 13 | -9 | -10 | 13 | 3
CC(=O)Nc1ccc(-c2cc(C(=O)O)c3ccccc3n2)cc1 | -1 | 56* | 4466 | 13 | 0 | -2 | + | 195*
COC(=O)C1CCN(C(=O)COC(=O)c2oc3ccc(OC)cc3c2C)CC1 | 0 | 51* | 6225 | 2 | 1 | 3 | 108* | 103*
CC1(CCc2ccccc2)NC(=O)N(CC(=O)Nc2ccc3c(c2)OCCO3)C1=O (centres undefined) | 0 | 0 | 4113 | -7 | -6 | 4 | x | x
CC1(C)CC(=O)C2=C(C1)N(CCN1CCOCC1)C1=C(C(=O)CC(C)(C)C1)C2c1cccc(Cl)c1 | 0 | 30* | 3477 | 14 | -2 | -8 | 3 | 2
Cc1ccc(-c2nc3ncccc3o2)cc1NC(=O)C(C)C | -3 | 55* | 3677 | 11 | -7 | u | 18 | 9
Cc1nnc(NC(=O)CSc2nnc3scc(-c4ccc(C)c(C)c4)n23)s1 | 0 | -5 | 11142 | -4 | 2 | 3 | x | x
COCc1cc(C)nc(N2CCOCC2)c1C#N | 0 | 32* | 5465 | 6 | -3 | -13 | 37* | 37*
O=C(O)c1ccc(NS(=O)(=O)c2ccc(NC(=O)c3ccccc3Cl)cc2)cc1 | 0 | 3 | 3422 | -6 | -3 | -6 | x | x
Cc1ccc(S(=O)(=O)N(C)C)cc1NC(=O)C1CCCCN1S(=O)(=O)c1ccccc1 (centres undefined) | -1 | 106* | 3037 | 3 | -1 | -13 | 132* | 108*
O=C(c1ccc(F)cc1)C1CCN(C(=O)Nc2ccc(F)cc2F)CC1 | 2 | 1 | 4842 | -5 | 0 | 4 | x | x
CCOP(=O)(OCC)c1nc(-c2ccc(F)cc2)oc1NCc1ccccc1 | 0 | 77* | 3374 | 3 | -11 | 0 | 46* | 29*
Cc1cccn2c(=O)c(C=Nc3ccc(Cl)cc3)c(NCCO)nc12 | -2 | 31* | 21575* | 7 | 0 | -4 | 66* | 45*
O=C(CN1CCCCC1)Nc1nnc(-c2ccccc2)s1 | 1 | -1 | 2631 | 3 | 4 | 5 | x | x
Cc1ccc2nc(-c3ccco3)c(Cc3ccccc3)n2c1 | 0 | 36* | 6441 | x | -4 | -8 | 181* | 108*
C=CCCC(=O)N1C[C@@H](CO)[C@@H](NC)C[C@H]1c1ccccc1Br | 0 | -1 | 4279 | x | -3 | 5 | x | x
O=C(O)C1CCCCC1C(=O)NCc1ccc2c(c1)OCO2 (centres undefined) | 0 | 90* | 4928 | -3 | -6 | -7 | + | 162*
CCn1c2ccccc2c(=O)c2ccccc21 | 0 | 87* | 3176 | 7 | -1 | -6 | 5 | -4
O=C(CN1C(=O)/C(=C\c2cccc(Br)c2)Oc2ccccc21)NCCCN1CCOCC1 | 0 | 33* | 6024 | 15 | 2 | -2 | 162* | 130*
SMILES | BoNT A protease | FBA Mtb inh | Bead autofluor | GDH-TPI counter-1 | Anthrax LF prot | BoNT F protease | Mtb FBA confirm | GDH-TPI counter-2
OC(c1ccccc1)c1cccnc1 (centres undefined) | 0 | 2 | 10157 | 6 | -1 | 1 | x | x
Cc1cccn2c(=O)c3cc(C(=O)NC4CCCC4)c(=N)n(Cc4ccc(F)cc4)c3nc12 | 6 | 60* | 5491 | 0 | 0 | 16 | 6 | 1
CN(C)C(=O)c1ccccc1NC(=O)Cc1cccc2ccccc12 | 1 | 3 | 4063 | 21 | 4 | 22 | x | x
CC1(C)CC(=O)c2cc(OCC(=O)NCCN3CCOCC3)ccc2O1 | 1 | 34* | 4170 | 3 | 0 | 10 | 57* | 40*
CC(=O)Nc1cc(-c2cccc(N)c2)cn2c(-c3ccc(C(C)=O)cc3)cnc12 | 0 | -1 | 3812 | 9 | -5 | -6 | x | x
Cn1ccc2c(-c3ccc4[nH]ccc4c3)cc3c(c21)C1CCC3O1 (centres undefined) | 0 | 47* | 5920 | x | -10 | -3 | 57* | 39*
O=C1/C(=C/c2ccc(O)cc2)SC(=S)N1Cc1cccnc1 | 1 | -2 | 2010 | 7 | -1 | 4 | x | x
CCc1cc2c(CN3CCN(Cc4ccccc4)CC3)cc(=O)oc2cc1O | -2 | 97* | 3895 | 7 | -18 | -5 | 113* | 93*
O=C(OCC(=O)N(Cc1ccccc1)Cc1ccccc1)c1ccccc1NCCO | 2 | 95* | 5927 | 9 | 1 | u | 4 | -2
Cc1ccc(C(=O)NC(C)c2ccc3c(c2)OCO3)s1 (centres undefined) | 0 | 0 | 4079 | -5 | -2 | -3 | x | x
CCC(=O)Nc1c(C#N)c2nc3ccccc3nc2n1-c1ccc(C)cc1 | 1 | 38* | 6120 | 11 | 4 | -5 | 80* | 84*
Cc1ccc(-c2nc3ccccc3[nH]2)s1 | 0 | 58* | u | 30 | 3 | 0 | 68* | 63*
O=S(=O)(c1ccc2oc3ccc(S(=O)(=O)N4CCCCC4)cc3c2c1)N1CCCCC1 | 0 | 0 | 9112 | -8 | -12 | -8 | x | x
COc1ccc(S(=O)(=O)N2CCOCC2)cc1NC(=O)CN1C(=O)NC2(CCCCC2C)C1=O (centres undefined) | 0 | -2 | 3796 | 11 | 9 | 2 | x | x
CNC(=O)c1ccc(-c2ccc(F)cc2)s1 | 0 | 41* | 2733 | 6 | 0 | 16 | 115* | 95*
c1csc(-c2nc3ccccc3[nH]2)c1 | 0 | 48* | 2742 | 8 | -3 | -9 | 63* | 47*
CC1/C(=C\c2ccc(Cl)cc2)C(=O)C2CC1C2(C)C (centres undefined) | 0 | -1 | 2696 | 1 | -4 | -7 | x | x
CCN(CC)C(=O)COc1c(-c2ccco2)oc2ccccc2c1=O | -2 | 27* | 3111 | 33* | 5 | -17 | 156* | 155*

Screening data deposited in PubChem by several laboratories.
